Measured potencies and affinities stand elsewhere. Activity calls are given as the source filed them. Unless noted, no rule for the calls is given here.
What follows are compounds tested against Calcium-dependent protein kinase 1 (Plasmodium falciparum (isolate 3D7)) (UniProt P62344) (assay: PfCDPK1 kinase inhibitors, biochemical, TCAMS library (AID 1159585; cut-off not given, nearly all actives have IC50 up to about 0.98 µM;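 also: inhibitors leave more ATP so luminescence rises with inhibition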)). Details: recombinant PfCDPK1, Kinase-Glo ATP depletion luminescence.
Sequence of Calcium-dependent protein kinase 1 (Plasmodium falciparum (isolate 3D7)) (P62344 whole entry, looked up): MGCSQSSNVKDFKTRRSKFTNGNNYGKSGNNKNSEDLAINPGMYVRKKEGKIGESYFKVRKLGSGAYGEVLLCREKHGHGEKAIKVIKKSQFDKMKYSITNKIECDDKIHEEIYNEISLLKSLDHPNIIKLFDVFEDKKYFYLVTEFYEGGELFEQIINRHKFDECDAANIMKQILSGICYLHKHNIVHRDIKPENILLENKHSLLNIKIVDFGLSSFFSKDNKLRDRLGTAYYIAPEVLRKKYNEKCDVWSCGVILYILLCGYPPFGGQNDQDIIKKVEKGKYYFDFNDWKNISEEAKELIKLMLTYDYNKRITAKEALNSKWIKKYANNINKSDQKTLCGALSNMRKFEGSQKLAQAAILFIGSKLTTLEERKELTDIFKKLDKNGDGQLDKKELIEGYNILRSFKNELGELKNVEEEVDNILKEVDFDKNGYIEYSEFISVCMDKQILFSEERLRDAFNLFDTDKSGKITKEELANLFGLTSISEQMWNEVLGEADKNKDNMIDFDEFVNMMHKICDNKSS

Question: `CCc1cn2c3c(cc(C(=O)N[C@@H](Cc4cccc(F)c4)[C@H](O)CNC4CCCCC4)cc13)N(C)S(=O)(=O)CC2` was tested. Which outcome did it give?
Answer: inactive

Question: Which outcome does the source give for `CC(C)NCc1ccc(-c2ccc(NC(=O)c3ccc(Cl)cc3)cc2)cc1` here?
Answer: inactive

Question: How did the outcome turn out when `CCc1ccc(NC(=O)c2ccc(CN3CCCN(CC4CCCCC4)CC3)cc2)cc1` was run?
Answer: inactive

Question: `COc1cccc(CNC(=O)c2cccc(-c3cccc(CN4CCC(N5CCCC5)CC4)c3)n2)c1` was tested. Which outcome did it give?
Answer: inactive

Question: For `CN1CCCC(CN2CCN(Cc3ccc(-c4ccc(-c5nc6ccc(F)cc6[nH]5)cc4)cc3)CC2)C1` (stereo not given), which outcome is on record?
Answer: inactive

Question: How did the outcome turn out when `Nc1ccc(-c2ccc(NC(=O)Nc3cc(C(F)(F)F)ccc3F)cc2)cn1` was run?
Answer: inactive

Question: How did the outcome turn out when `COc1ccc2nc(N3CCNCC3)nc(NCCCc3ccccc3)c2c1` was run?
Answer: inactive

Question: Which outcome does the source give for `O=C(N[C@H]1CCN(Cc2ccc(OCCN3CCCC3)c3ccccc23)C1)c1ccc(Cl)c(Cl)c1` here?
Answer: inactive

Question: With `Clc1cc(Nc2ncnc3sc(C#Cc4ncc[nH]4)cc23)ccc1OCc1ccccn1` as the compound, how does the outcome read?
Answer: inactive

Question: Which outcome does the source give for `CCCOc1c(CCNCCCCNCCc2ccc3ccccc3c2OCCC)ccc2ccccc12` here?
Answer: inactive

Question: Which outcome does the source give for `CCN(CC)CCNc1c2ccc(Cl)cc2nc2ccc(OC)nc12` here?
Answer: inactive

Question: With `CCn1c2c(c(=N)c3ccccc31)CCC2` as the compound, how does the outcome read?
Answer: inactive

Question: For `CCCNCc1ccc(-c2ccc(CN(CCOC)C(=O)CCCOCc3ccccc3)cc2)nc1`, which outcome is on record?
Answer: inactive

Question: Which outcome does the source give for `CCNc1cc(C(=O)N[C@@H](Cc2ccccc2)[C@H](O)CNC(C)(C)Cc2cccc(OC)c2)cc(N2CCCC2=O)c1` here?
Answer: inactive

Question: `CCOc1ccc(C(C)NC(=O)Cc2ccccc2F)cc1OCC` (stereo not given) was tested. Which outcome did it give?
Answer: inactive

Question: How did the outcome turn out when `CNC(=O)c1cnc(Nc2ccc(N3CCN(C)CC3)cc2)nc1Nc1ccccc1OC` was run?
Answer: inactive

Question: Which outcome does the source give for `CN(C)CCOc1ccnc2ccc(NC(=O)Cc3ccc(-c4ccncc4)c4ccccc34)cc12` here?
Answer: inactive

Question: `CC1(C)N=C(N)N=C(N)N1c1cc(Cl)c(Cl)cc1Cl` was tested. Which outcome did it give?
Answer: inactive

Question: For `CN(/N=C/c1ccc(Cl)cc1)c1nc(NCCc2ccc(O)cc2)nc(N2CCNCC2)n1`, which outcome is on record?
Answer: inactive

Question: How did the outcome turn out when `O=C(NCc1ccccc1F)c1ccc(N2CCC(NCc3cccc(-n4cccn4)c3)CC2)cc1` was run?
Answer: inactive

Question: With `COc1cc(F)c2nccc([C@@H](O)CN3CCC(NCc4cc5c(cc4F)OCCO5)CC3)c2c1` as the compound, how does the outcome read?
Answer: inactive

Question: With `CCCCCCCCS(=O)(=O)NCCCC1CCN(CCCCCNC(=O)C=Cc2ccc(Cl)c(Cl)c2)CC1` as the compound, how does the outcome read?
Answer: inactive

Question: `Nc1ccc2[nH]cc(C3CCN(CCC4CCN(C(=O)/C=C/c5ccc(Cl)c(Cl)c5)CC4)CC3)c2n1` was tested. Which outcome did it give?
Answer: inactive

Question: How did the outcome turn out when `Cc1ccc(S(=O)(=O)N2CCN(C(=O)c3cc(-c4ccccc4)n[nH]3)CC2)cc1` was run?
Answer: inactive

Question: With `CCCNC[C@@H](O)[C@H](Cc1ccccc1)NC(=O)c1cc(NCC)cc(N2CCCC2=O)c1` as the compound, how does the outcome read?
Answer: inactive

Question: For `COc1ccc(C2C(C(=O)Nc3ccc4c(c3)OCO4)c3cc(OC)c(OC)cc3C(=O)N2C)cc1` (stereo not given), which outcome is on record?
Answer: inactive

Question: For `O=C(Cc1ccc(NC(=O)c2ccc(O)c(-c3ccc(Cl)c(Cl)c3)c2)cc1)NCCN1CCOCC1`, which outcome is on record?
Answer: inactive

Question: How did the outcome turn out when `Cc1csc2nc(-c3ccccn3)nc(Nc3ccc4ncsc4c3)c12` was run?
Answer: inactive

Question: `CC(=O)Nc1ccc(C2NC(=O)NC(c3ccccc3)=C2c2nc3ccccc3s2)cc1` (stereo not given) was tested. Which outcome did it give?
Answer: inactive

Question: How did the outcome turn out when `CS(=O)(=O)CCNCc1nc(-c2ccc3c(Nc4ccc(Cl)cc4F)ccnc3c2)cs1` was run?
Answer: inactive

Question: `Cc1cccc2[nH]c(-c3cccc(-c4ccc(NC(=O)CN5CCOCC5)cc4)c3)nc12` was tested. Which outcome did it give?
Answer: inactive

Question: Which outcome does the source give for `Cc1cc(NN=Cc2ccc(Cl)cc2)c2ccc(F)cc2n1` here?
Answer: inactive

Question: With `N#CN1CC[C@H](CS(=O)(=O)c2cccc(Br)c2)C1` as the compound, how does the outcome read?
Answer: inactive

Question: `CC(C)(C)Oc1ccc(C[C@@H]2NC3(C(=O)N(Cc4ccc(Cl)c(Cl)c4)c4ccccc43)C3C(=O)N(c4ccc(Br)cc4)C(=O)C32)cc1` (stereo not given in full) was tested. Which outcome did it give?
Answer: inactive

Question: For `CN(c1ccc(F)cc1)S(=O)(=O)c1ccc(Cl)c(C(=O)Nc2cccc(C#N)c2)c1`, which outcome is on record?
Answer: inactive

Question: How did the outcome turn out when `Ic1cc(Nc2ncnc3ccsc23)ccc1OCc1ccccc1` was run?
Answer: inactive

Question: How did the outcome turn out when `Cc1cc(NC(=O)Nc2ccc3nc(C)oc3c2)c2cc(Cl)ccc2n1` was run?
Answer: inactive

Question: How did the outcome turn out when `Cc1ccc(N2C(N)=NC(N)=NC2c2ccccc2)cc1` (stereo not given) was run?
Answer: inactive

Question: How did the outcome turn out when `Cc1cc(-c2cccc3c(C(=O)N4CCc5cc6nccc(N7CCCN(C)CC7)c6cc54)cccc23)cc(C)n1` was run?
Answer: inactive

Question: Which outcome does the source give for `O=S(=O)(Nc1cc2c(cc1O)CCNCC2)c1ccc(-c2ccc(Cl)cc2)cc1` here?
Answer: inactive

What follows are compounds tested against Plasmodium falciparum protein kinase 6 (PK6, PF3D7_1337100) (UniProt Q8IDW1) (assay: PfPK6 kinase inhibitors, biochemical, TCAMS library (AID 1159586)). Details: recombinant PfPK6, Kinase-Glo ATP depletion luminescence.
Sequence of Plasmodium falciparum protein kinase 6 (PK6, PF3D7_1337100) (Q8IDW1 1-305): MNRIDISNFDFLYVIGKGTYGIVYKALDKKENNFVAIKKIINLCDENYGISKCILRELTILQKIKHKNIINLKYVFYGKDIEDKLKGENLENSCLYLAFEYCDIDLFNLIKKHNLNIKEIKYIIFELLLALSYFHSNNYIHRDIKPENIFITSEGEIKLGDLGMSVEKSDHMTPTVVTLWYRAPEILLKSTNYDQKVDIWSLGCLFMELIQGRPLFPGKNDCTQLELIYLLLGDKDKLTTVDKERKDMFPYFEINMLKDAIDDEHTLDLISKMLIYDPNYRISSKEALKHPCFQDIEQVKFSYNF

Question: How did the outcome turn out when `CCc1cn2c3c(cc(C(=O)N[C@@H](Cc4cccc(F)c4)[C@H](O)CNC4CCCCC4)cc13)N(C)S(=O)(=O)CC2` was run?
Answer: inactive

Question: How did the outcome turn out when `CC(C)NCc1ccc(-c2ccc(NC(=O)c3ccc(Cl)cc3)cc2)cc1` was run?
Answer: inactive

Question: Which outcome does the source give for `CCc1ccc(NC(=O)c2ccc(CN3CCCN(CC4CCCCC4)CC3)cc2)cc1` here?
Answer: inactive

Question: With `COc1cccc(CNC(=O)c2cccc(-c3cccc(CN4CCC(N5CCCC5)CC4)c3)n2)c1` as the compound, how does the outcome read?
Answer: inactive

Question: `CN1CCCC(CN2CCN(Cc3ccc(-c4ccc(-c5nc6ccc(F)cc6[nH]5)cc4)cc3)CC2)C1` (stereo not given) was tested. Which outcome did it give?
Answer: inactive

Question: With `Nc1ccc(-c2ccc(NC(=O)Nc3cc(C(F)(F)F)ccc3F)cc2)cn1` as the compound, how does the outcome read?
Answer: inactive

Question: With `COc1ccc2nc(N3CCNCC3)nc(NCCCc3ccccc3)c2c1` as the compound, how does the outcome read?
Answer: inactive

Question: With `O=C(N[C@H]1CCN(Cc2ccc(OCCN3CCCC3)c3ccccc23)C1)c1ccc(Cl)c(Cl)c1` as the compound, how does the outcome read?
Answer: inactive

Question: Which outcome does the source give for `Clc1cc(Nc2ncnc3sc(C#Cc4ncc[nH]4)cc23)ccc1OCc1ccccn1` here?
Answer: inactive

Question: Which outcome does the source give for `CCCOc1c(CCNCCCCNCCc2ccc3ccccc3c2OCCC)ccc2ccccc12` here?
Answer: inactive

Question: For `CCN(CC)CCNc1c2ccc(Cl)cc2nc2ccc(OC)nc12`, which outcome is on record?
Answer: inactive

Question: `CCn1c2c(c(=N)c3ccccc31)CCC2` was tested. Which outcome did it give?
Answer: inactive

Question: For `CCCNCc1ccc(-c2ccc(CN(CCOC)C(=O)CCCOCc3ccccc3)cc2)nc1`, which outcome is on record?
Answer: inactive

Question: For `CCNc1cc(C(=O)N[C@@H](Cc2ccccc2)[C@H](O)CNC(C)(C)Cc2cccc(OC)c2)cc(N2CCCC2=O)c1`, which outcome is on record?
Answer: inactive

Question: `CCOc1ccc(C(C)NC(=O)Cc2ccccc2F)cc1OCC` (stereo not given) was tested. Which outcome did it give?
Answer: inactive

Question: With `CNC(=O)c1cnc(Nc2ccc(N3CCN(C)CC3)cc2)nc1Nc1ccccc1OC` as the compound, how does the outcome read?
Answer: inactive

Question: How did the outcome turn out when `CN(C)CCOc1ccnc2ccc(NC(=O)Cc3ccc(-c4ccncc4)c4ccccc34)cc12` was run?
Answer: inactive

Question: How did the outcome turn out when `CC1(C)N=C(N)N=C(N)N1c1cc(Cl)c(Cl)cc1Cl` was run?
Answer: inactive

Question: How did the outcome turn out when `CN(/N=C/c1ccc(Cl)cc1)c1nc(NCCc2ccc(O)cc2)nc(N2CCNCC2)n1` was run?
Answer: inactive

Question: Which outcome does the source give for `O=C(NCc1ccccc1F)c1ccc(N2CCC(NCc3cccc(-n4cccn4)c3)CC2)cc1` here?
Answer: inactive

Question: How did the outcome turn out when `COc1cc(F)c2nccc([C@@H](O)CN3CCC(NCc4cc5c(cc4F)OCCO5)CC3)c2c1` was run?
Answer: inactive

Question: With `CCCCCCCCS(=O)(=O)NCCCC1CCN(CCCCCNC(=O)C=Cc2ccc(Cl)c(Cl)c2)CC1` as the compound, how does the outcome read?
Answer: inactive

Question: Which outcome does the source give for `Nc1ccc2[nH]cc(C3CCN(CCC4CCN(C(=O)/C=C/c5ccc(Cl)c(Cl)c5)CC4)CC3)c2n1` here?
Answer: inactive

Question: How did the outcome turn out when `Cc1ccc(S(=O)(=O)N2CCN(C(=O)c3cc(-c4ccccc4)n[nH]3)CC2)cc1` was run?
Answer: inactive

Question: Which outcome does the source give for `CCCNC[C@@H](O)[C@H](Cc1ccccc1)NC(=O)c1cc(NCC)cc(N2CCCC2=O)c1` here?
Answer: inactive

Question: With `COc1ccc(C2C(C(=O)Nc3ccc4c(c3)OCO4)c3cc(OC)c(OC)cc3C(=O)N2C)cc1` (stereo not given) as the compound, how does the outcome read?
Answer: inactive

Question: Which outcome does the source give for `O=C(Cc1ccc(NC(=O)c2ccc(O)c(-c3ccc(Cl)c(Cl)c3)c2)cc1)NCCN1CCOCC1` here?
Answer: inactive

Question: How did the outcome turn out when `Cc1csc2nc(-c3ccccn3)nc(Nc3ccc4ncsc4c3)c12` was run?
Answer: inactive

Question: `CC(=O)Nc1ccc(C2NC(=O)NC(c3ccccc3)=C2c2nc3ccccc3s2)cc1` (stereo not given) was tested. Which outcome did it give?
Answer: inactive

Question: How did the outcome turn out when `CS(=O)(=O)CCNCc1nc(-c2ccc3c(Nc4ccc(Cl)cc4F)ccnc3c2)cs1` was run?
Answer: inactive

Question: Which outcome does the source give for `Cc1cccc2[nH]c(-c3cccc(-c4ccc(NC(=O)CN5CCOCC5)cc4)c3)nc12` here?
Answer: inactive

Question: `Cc1cc(NN=Cc2ccc(Cl)cc2)c2ccc(F)cc2n1` was tested. Which outcome did it give?
Answer: inactive

Question: For `N#CN1CC[C@H](CS(=O)(=O)c2cccc(Br)c2)C1`, which outcome is on record?
Answer: inactive

Question: With `CC(C)(C)Oc1ccc(C[C@@H]2NC3(C(=O)N(Cc4ccc(Cl)c(Cl)c4)c4ccccc43)C3C(=O)N(c4ccc(Br)cc4)C(=O)C32)cc1` (stereo not given in full) as the compound, how does the outcome read?
Answer: inactive

Question: `CN(c1ccc(F)cc1)S(=O)(=O)c1ccc(Cl)c(C(=O)Nc2cccc(C#N)c2)c1` was tested. Which outcome did it give?
Answer: inactive

Question: `Ic1cc(Nc2ncnc3ccsc23)ccc1OCc1ccccc1` was tested. Which outcome did it give?
Answer: inactive

Question: How did the outcome turn out when `Cc1cc(NC(=O)Nc2ccc3nc(C)oc3c2)c2cc(Cl)ccc2n1` was run?
Answer: inactive

Question: `Cc1ccc(N2C(N)=NC(N)=NC2c2ccccc2)cc1` (stereo not given) was tested. Which outcome did it give?
Answer: inactive

Question: For `Cc1cc(-c2cccc3c(C(=O)N4CCc5cc6nccc(N7CCCN(C)CC7)c6cc54)cccc23)cc(C)n1`, which outcome is on record?
Answer: inactive

Question: How did the outcome turn out when `O=S(=O)(Nc1cc2c(cc1O)CCNCC2)c1ccc(-c2ccc(Cl)cc2)cc1` was run?
Answer: inactive

From PubChem BioAssay
